{"source": "PubChem BioAssay (Tox21)", "note": "Several values for one entry are separate records, joined by “and”; a condition that tells them apart may be missing. Equal entries are not always repeated. Records with an inconclusive call do not appear. Where a call stands in place of a potency, no number is given. Activity calls are given as the source filed them. Calls follow the shape of the dose curve; as a rule, active = well fitted activation curve with a large enough effect in the repeat runs; inconclusive = weak or mixed curves; inactive = no such curve, though single readings can be large or run the other way. Potency is read from the fitted curve at half-maximal effect.", "data": [{"molecular_target": "Aryl hydrocarbon receptor (Homo sapiens) (UniProt P35869)", "sequence (P35869 whole entry, looked up)": "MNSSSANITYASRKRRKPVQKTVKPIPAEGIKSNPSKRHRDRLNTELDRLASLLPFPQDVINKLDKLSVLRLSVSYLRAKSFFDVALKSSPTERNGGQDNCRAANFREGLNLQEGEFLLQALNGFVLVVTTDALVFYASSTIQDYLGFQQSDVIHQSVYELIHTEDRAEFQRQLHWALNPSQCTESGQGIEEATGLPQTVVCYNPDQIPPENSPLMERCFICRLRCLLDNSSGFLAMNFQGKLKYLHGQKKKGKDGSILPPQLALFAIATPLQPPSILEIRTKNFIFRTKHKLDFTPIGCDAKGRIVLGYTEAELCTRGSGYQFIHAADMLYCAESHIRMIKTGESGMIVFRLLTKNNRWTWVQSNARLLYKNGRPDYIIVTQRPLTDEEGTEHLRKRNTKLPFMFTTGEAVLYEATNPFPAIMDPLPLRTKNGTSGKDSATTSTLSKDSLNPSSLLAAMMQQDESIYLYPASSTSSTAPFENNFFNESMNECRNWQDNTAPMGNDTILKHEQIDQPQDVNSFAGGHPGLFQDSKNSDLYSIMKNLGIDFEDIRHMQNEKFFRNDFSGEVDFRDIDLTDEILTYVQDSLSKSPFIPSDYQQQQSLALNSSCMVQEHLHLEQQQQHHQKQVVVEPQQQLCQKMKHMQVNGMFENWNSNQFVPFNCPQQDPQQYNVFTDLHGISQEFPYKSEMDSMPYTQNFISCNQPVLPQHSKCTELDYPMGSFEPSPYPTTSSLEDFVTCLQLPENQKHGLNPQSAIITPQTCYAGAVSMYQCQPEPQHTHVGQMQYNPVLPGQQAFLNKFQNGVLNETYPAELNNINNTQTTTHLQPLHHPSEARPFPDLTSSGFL", "assay": "qHTS assay to identify small molecule that activate the aryl hydrocarbon receptor (AhR) signaling pathway (AID 743085); also: nearly all actives have a fitted effect of over 15% in size;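 as to activation: HG2L7.5c1 human HepG2 liver cells with stably integrated DRE-driven firefly reporter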", "conditions": "HepG2 AhR-luc (HG2L7.5c1), luciferase, 24 h; series mostly up to 70.3 µM", "source_text": "U.S. Tox21 Program National Center for Advancing Translational Sciences [NCATS] NIH Chemical Genomics Center [NCGC] U.S. Environmental Protection Agency [EPA] National Institutes of Environmental Health Sciences [NIEHS] National Toxicology Program [NTP] U.S. Food and Drug Administration [FDA] Tox21 Assay overview: The Aryl hydrocarbon Receptor (AhR), a member of the family of basic helix-loop-helix transcription factors, is crucial to adaptive responses to environmental changes. AhR mediates cellular responses to environmental pollutants such as aromatic hydrocarbons through induction of phase I and II enzymes but also interacts with other nuclear receptor signaling pathways. A cell based HepG2-AhR-luc assay (HG2L7.5c1 cell line, developed by Dr. Michael S. Denison, University of California at Davis, was used to assess the activation of AhR. HepG2 (human hepatocellular carcinoma) cells were stably transfected with an Ah receptor-responsive firefly luciferase reporter gene plasmid containing 20 dioxin responsive elements and luciferase reporter gene. Increased luciferase activity can be used to identify the compounds that induce AhR activation.\nTox21 Assay Protocol Summary: 4000 cells in 5 uL/well were dispensed into white wall/solid bottom 1536-well plates using a Multidrop Combi (Thermo Fisher Scientific Inc., Waltham, MA) dispenser. After the assay plates were incubated at 37C for 5 h, 23 nL of compound or DMSO vehicle was transferred to the assay plates by a pintool station (Kalypsys, San Diego, CA). The plates were incubated at 37C for 24 hr. After 1 ul/well of CellTiter-Fluor reagent (Promega, Madison, WI) was added into the assay plates using a Flying Reagent Dispenser (FRD) (Aurora Discovery, CA), the assay plates were incubated at 37C for 30 min. The fluorescence intensity in the plates was measured using a ViewLux plate reader (PerkinElmer, Shelton, CT), followed by the addition of 4 uL of ONE-Glo Luciferase Assay reagent (Promega) using an FRD (Aurora Discovery). After the assay plates were incubated at room temperature for 30 min, luminescence intensity was measured using a ViewLux plate reader (Perkin Elmer).", "values": [{"compound": "Oc1ccc(Cl)cc1Cl", "Potency": "inactive"}, {"compound": "NC(=O)CN1CCCC1=O", "Potency": "inactive"}, {"compound": "CCC/C=N/O", "Potency": "inactive"}, {"compound": "CC1(C)Cc2cccc(O)c2O1", "Potency": "inactive"}, {"compound": "Nc1ccc2ccccc2c1", "Potency": "20.9 µM (active) and 27.3 µM (active)"}, {"compound": "CCC[CH2][Sn]([Cl])([CH2]CCC)[CH2]CCC", "Potency": "inactive"}, {"compound": "C[N+](C)(C)CC(=O)[O-]", "Potency": "inactive"}, {"compound": "CNC(=S)S", "Potency": "inactive"}, {"compound": "CCNc1nc(Cl)nc(NC(C)(C)C#N)n1", "Potency": "inactive"}, {"compound": "Cc1cccc(N=Nc2ccc(N(C)C)cc2)c1", "Potency": "13.9 µM (active) and 9.69 µM (active)"}, {"compound": "O=[N+]([O-])c1ccc(Cl)c([N+](=O)[O-])c1", "Potency": "inactive"}, {"compound": "CC(C)COC(=O)c1ccccc1C(=O)OCC(C)C", "Potency": "inactive"}, {"compound": "CCCCOCC1CO1", "note": "(stereo not given)", "Potency": "inactive"}, {"compound": "O=C1Nc2ccc(Cl)cc2C(c2ccccc2)=NC1O", "note": "(stereo not given)", "Potency": "inactive"}, {"compound": "Cl", "Potency": "inactive"}, {"compound": "CCC[CH2][Sn]([Cl])([Cl])[CH2]CCC", "Potency": "inactive"}, {"compound": "[Cl-].[Cl-].[Cl-].[Fe+3]", "Potency": "inactive"}, {"compound": "C[N+](C)(C)C", "Potency": "inactive"}, {"compound": "CC(C)(c1ccc(OCC2CO2)cc1)c1ccc(OCC2CO2)cc1", "note": "(stereo not given)", "Potency": "inactive"}, {"compound": "CC(C)=CC1C(C(=O)OCc2cccc(Oc3ccccc3)c2)C1(C)C", "note": "(stereo not given)", "Potency": "inactive"}, {"compound": "CSc1nc(NC(C)C)nc(NC(C)C)n1", "Potency": "inactive"}, {"compound": "COc1ccc(C=O)cc1OC", "Potency": "inactive"}, {"compound": "CS(=O)(=O)NC(=O)c1cc(Oc2ccc(C(F)(F)F)cc2Cl)ccc1[N+](=O)[O-]", "Potency": "inactive"}, {"compound": "Brc1ccc(Br)cc1", "Potency": "inactive"}, {"compound": "CCCCOCCOC(C)=O", "Potency": "inactive"}, {"compound": "CN(C)P(=O)(N(C)C)N(C)C", "Potency": "inactive"}, {"compound": "CCCCOC(=O)COC(=O)c1ccccc1C(=O)OCCCC", "Potency": "inactive"}, {"compound": "[CH3][Sn]([Cl])([Cl])[Cl]", "Potency": "inactive"}, {"compound": "ClC(Cl)(Cl)Br", "Potency": "inactive"}, {"compound": "CCOP(=S)(OCC)SCn1c(=O)oc2cc(Cl)ccc21", "Potency": "32.9 µM (active) and 61.1 µM (active)"}, {"compound": "c1ccc(C2CO2)cc1", "note": "(stereo not given)", "Potency": "inactive"}, {"compound": "ClCc1ccccn1", "Potency": "inactive"}, {"compound": "CCC(=O)Nc1ccc(Cl)c(Cl)c1", "Potency": "54.5 µM (active)"}, {"compound": "N#Cc1cccnc1", "Potency": "inactive"}, {"compound": "CC(C)Nc1nc(Cl)nc(NC(C)C)n1", "Potency": "inactive"}, {"compound": "CC(C)(c1ccccc1)c1ccc(O)c(C(C)(C)c2ccccc2)c1", "Potency": "inactive"}, {"compound": "OC(c1ccc(Cl)cc1)(c1cncnc1)c1ccccc1Cl", "note": "(stereo not given)", "Potency": "inactive"}, {"compound": "CCN(CC)C(=O)C(C)Oc1cccc2ccccc12", "note": "(stereo not given)", "Potency": "54.9 µM (active) and 30.6 µM (active)"}, {"compound": "Cc1ccc([N+](=O)[O-])cc1", "Potency": "inactive"}, {"compound": "CCOP(=S)(OCC)SCSC(C)(C)C", "Potency": "inactive"}]}]}
